According to PubChem BioAssay (NCI):
Compounds without any hit were thinned out: in the full panel of roughly 79,000, 15% have a hit. Cut-off read from the data, not from the text of the source: active = growth inhibition above about 70%; inactive = the rest.

How the values were obtained:
[1] = NCI Yeast Anticancer Drug Screen. Data for the rad50 strain (AID 155);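 note: 0% = growth of vehicle-only cultures of the same strain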; settings: S. cerevisiae rad50 strain growth inhibition; at 50.0 µM; stronger effect = higher value
Summary of the method: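 Vehicle-treated cultures provide the reference for the growth inhibition reported for compound-exposed, repair-deficient yeast.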

[2] = NCI Yeast Anticancer Drug Screen. Data for the mec2-1 strain (AID 157); settings: S. cerevisiae mec2-1 strain, at 50.0 µM, stronger effect = higher value
Summary of the method: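 Strain: mec2-1 (DNA repair/cell cycle alteration). Compound exposure, then growth measured; inhibition expressed relative to vehicle.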

[3] = NCI Yeast Anticancer Drug Screen. Data for the sgs1 mgt1 strain (AID 161);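 note: 0% = growth of cultures given vehicle only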; settings: S. cerevisiae sgs1 mgt1 strain, at 50.0 µM, stronger effect = higher value
Summary of the method: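 Genetically altered yeast, compound exposure, growth inhibition relative to vehicle.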

[4] = NCI Yeast Anticancer Drug Screen. Data for the cln2 rad14 strain (AID 165);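 note: 0% = growth equal to vehicle treated cultures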; settings: S. cerevisiae cln2 rad14 strain, at 50.0 µM, stronger effect = higher value
Summary of the method: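 Compounds are applied to the cln2 rad14 yeast strain, and growth is then compared with that of vehicle-treated cultures to give inhibition.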

[5] = NCI Yeast Anticancer Drug Screen. Data for the bub3 strain (AID 167); settings: S. cerevisiae bub3 mutant strain, at 50.0 µM, stronger effect = higher value
Summary of the method: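 Mutant yeast screening strain plus compound; vehicle-treated cultures serve as the 0% inhibition reference.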

[6] = NCI Yeast Anticancer Drug Screen. Data for the mlh1 rad18 strain (AID 175); settings: S. cerevisiae mlh1 rad18 strain growth inhibition; at 50.0 µM; stronger effect = higher value
Summary of the method: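 Read-out is yeast growth inhibition, calculated against vehicle-only controls. The compound was applied to a strain engineered with DNA damage repair alterations.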

Measured: growth inhibition

CC12CCc3ccccc3C1=NNC(=O)C2 (stereo unspecified)
inactive: [1] -3.2% | [2] -7.55% | [3] 19.6% | [4] -6.45% | [5] -5.85% | [6] -6.15%

CC(=O)Nc1c(I)c(C(=O)NC2C(O)OC(CO)C(O)C2O)c(I)c(N(C)C(C)=O)c1I (stereo unspecified)
inactive: [1] -27.2% | [2] 4.55% | [3] -14.2% | [4] -21.6% | [5] -21.5% | [6] -38%

O=C(O)C(Cl)(c1ccccc1)c1ccccc1
inactive: [1] -6.5% | [2] -13% | [3] 7.5% | [4] -19.9% | [5] 3.55% | [6] -12.8%

Fc1ccc(NC(=S)NCCN2CCCC2)cc1
inactive: [1] 3.9% | [2] 34.2% | [3] 8.1% | [4] 3.75% | [5] 12.8% | [6] -4.3%

Cn1c(=O)c2c(n(C)c1=O)[n+]([O-])c([N+]1([O-])CCOCC1)n2C
inactive: [1] -3.85% | [2] -6.3% | [3] -0.6% | [4] -24.9% | [5] -4.15% | [6] 3.2%

C=CC1ON(C)CCc2cc(OC)c(OC)cc21 (stereo unspecified)
inactive: [1] -4.9% | [2] -1% | [3] -53.5% | [4] 15.1% | [5] -1.8% | [6] -9.9%

COC1CCC(C2=NC3CCCCC3SC2)CC1 (stereo unspecified)
inactive: [1] 13.6% | [2] 18.8% | [3] 21.5% | [4] -10.6% | [5] 54.8% | [6] 31.7%

CCN(CC)c1ccc(NC(=S)Nc2cccc(C(F)(F)F)c2)c(C)c1
inactive: [1] 35.9% | [2] 21.6% | [3] 52.2% | [4] 1.9% | [5] 2.45% | [6] 19.2%

O=C(NCC(=O)N1CCCC1C(=O)OC(=O)C1CCCN1C(=O)CNC(=O)OCc1ccccc1)OCc1ccccc1 (stereo unspecified)
inactive: [1] 44.3% | [2] 1.2% | [3] 4.35% | [4] 16.2% | [5] 18.2% | [6] -28.1%

O=C1OCC/C1=C\c1cccc2ccccc12
inactive: [1] 5.2% | [2] 2.4% | [3] -3.45% | [4] 12.5% | [5] -5% | [6] 6.35%

O=c1[nH]c(=O)n(C2CC(O)C(CO)O2)cc1OC/C=C/Cc1ccccc1 (stereo unspecified)
inactive: [1] -22.1% | [2] -12.8% | [3] 0.95% | [4] 7.75% | [5] -10.4% | [6] -20.7%

CCOC(=O)c1ccc(NC(=O)c2cnccn2)cc1
inactive: [1] -6.5% | [2] 0.3% | [3] -17.7% | [4] -15.4% | [5] -20.4% | [6] -2%

Cc1nc(C(=O)O)c(C(=O)O)[nH]1
inactive: [1] -4.4% | [2] -15.1% | [3] -10.9% | [4] -1.7% | [5] -7.75% | [6] 1.2%

O=C(OCCCCCCCCOC(=O)c1cccc([N+](=O)[O-])c1)c1cccc([N+](=O)[O-])c1
inactive: [1] 20.9% | [2] 11.8% | [3] 11.8% | [4] 8.15% | [5] -5.55% | [6] 4.85%

FC(F)(F)c1cc(NC(=S)SCc2ccc(Cl)cc2)ccc1Cl
inactive: [1] 22.8% | [2] 8.7% | [3] 16.2% | [4] 14.6% | [5] 13.6% | [6] 11.2%

O=CSC(=Nc1ccc(Cl)cc1)NC(=O)COc1ccc(Cl)cc1
inactive: [1] 5.05% | [2] -21.4% | [3] 58.9% | [4] -22.4% | [5] 33.3% | [6] 12.3%

Cc1c(Br)cc(C(=O)O)c(O)c1Br
inactive: [1] -4.95% | [2] 2.05% | [3] 19.6% | [4] -29.2% | [5] -26.6% | [6] 3.05%

CN(C)CNc1ncnc2onc(-c3ccccc3)c12
inactive: [1] 10.1% | [2] 14.5% | [3] 13.7% | [4] 11.6% | [5] -5.5% | [6] -4.15%

CC(C(=O)c1ccc(Cl)cc1)/C(=N/NC(=O)NN)C(=O)Nc1cccc(C(F)(F)F)c1 (stereo unspecified)
inactive: [1] -8.45% | [2] -16.6% | [3] -58.5% | [4] -56% | [5] 18.6% | [6] -6.95%

CC1(C)C(=O)/C=C\C(=O)C(C)(C)C2=CC=C(O2)C(C)(C)C(=O)C(Br)C(Br)C(=O)C(C)(C)C2=CC=C1O2 (stereo unspecified)
inactive: [1] -20.4% | [2] -18.1% | [3] -68.5% | [4] 5.6% | [5] -34.9% | [6] -27.6%

CN(CC(=O)c1ccc(Cl)cc1)Cc1ccccc1
inactive: [1] -1.45% | [2] -8.8% | [3] 3.4% | [4] -25.3% | [5] 0.9% | [6] -3.5%
